In the library only some 7.9% were active in any assay of this set; here they are far more common.
SW480 rereplic: A quantitative high throughput screen for small molecules that induce DNA re-replication in SW480 colon adenocarcinoma cells. SW480 DNA re-replication, Hoechst DNA content imaging, 48 h. Potency, µM (series often up to 46.1 µM), for the others: at the highest dose re-replication activation, actives largely listed as activators. 340,000 tested, 1.8% active; also: % of control where 0% means no effect; nearly all actives have a fitted effect of over 55% in size
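Treated cells incubate 48 hr (37 C, 5% CO2), are stained 40 min with Hoechst, and nuclear fluorescence is enumerated; a rise in nuclei with high DNA signal marks re-replication.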
MCF10A rerep: A quantitative high throughput screen for small molecules that induce DNA re-replication in MCF 10a normal breast cells; MCF 10A DNA re-replication, Hoechst nuclear intensity, 48 h; Potency, µM (highest dose often 46.1 µM), for inactives: at the highest dose activity, positive = re-replication, actives largely listed as activators; 350,000 tested, 2.9% active; also: % of control where 0% means no effect; nearly all actives have a fitted effect of over 50% in size
KB-V1 MDR tox: qHTS assay for MDR1-selective chemotherapeutics: Primary screen using the drug-selected MDR subline cells KB-V1 | KB-V1 MDR cells viability, CellTiter-Glo, 72 h | AID 1347076, 2019 | Potency, µM (top dose mostly 46.1 µM), hits mostly cytotoxic | 400,000 tested, 3.4% active; also: % is scaled to controls: 0 for no effect and ±100 for the full control effect; nearly all actives have a fitted effect of over 60% in size
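Cells of the MDR subline KB-V1 are plated, dosed with compound at multiple concentrations, and incubated 72 h at 37 degrees C; CellTiter-Glo is then added and luminescence read after 10 min.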
HT1080 IDH1KD tx: qHTS for induction of synthetic lethality in tumor cells producing 2HG: qHTS for the HT-1080-IDH1KD cell line. 360,000 tested, 2% active. Potency, µM (top dose mostly 46.1 µM), for the others: at the top dose activity, negative = toxicity, usual class: cytotoxic. HT-1080 IDH1 knockdown viability, ATP luminescence, 48 h;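 also: 0% = DMSO wells and -100% = cell-free medium wells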
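IDH1KD HT-1080 cells, 750/well, RPMI + 5% FBS; compound pinned after 2 h settling; 48 h, 37 °C; CellTiter-Glo luminescence; % activity normalised to DMSO and no-cell wells; curves fitted, classed by r2 and efficacy.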
KB-3-1 cytotox: qHTS assay for MDR1-selective chemotherapeutics: Primary screen using the parental adenocarcinoma cell KB-3-1 | KB-3-1 viability, CellTiter-Glo ATP luminescence, 72 h | Potency, µM (top dose mostly 46.1 µM), usual class: cytotoxic | 400,000 tested, 1.4% active | AID 1347075, 2019; also: % is scaled to controls: 0 for no effect and ±100 for the full control effect; nearly all actives have a fitted effect of over 60% in size
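72 h, 37 °C compound treatment of KB-3-1 parental cells; CellTiter-Glo added, 10 min, luminescence read. Data corrected against DMSO-only plates and normalized before curve fitting.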
HT1080-NT tox: qHTS for induction of synthetic lethality in tumor cells producing 2HG: qHTS for the HT-1080-NT fibrosarcoma cell line | HT-1080-NT fibrosarcoma viability, CellTiter-Glo ATP luminescence, 48 h | Potency, µM (highest dose often 46.1 µM), for inactives: top-dose activity, negative = less viability, usual class: cytotoxic | 360,000 tested, 1.6% active;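 also: NT is the 2HG producing partner of a matched IDH1 knockdown line; 0% = DMSO-treated cells and -100% = media-only wells without cells; nearly all actives have a fitted effect of over 55% in size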
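HT-1080-NT; 750 cells/well; 5% FBS RPMI; 48 h compound, 37 degrees C; CellTiter-Glo luminescence; curve fitting and curve-class assignment.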
* = called active by the depositor; i = inactive; ? = inconclusive; / = no result given; ! = a repeat was not active; [ ] = dose if it differs, or a comment. Calls follow the shape of the dose curve; as a rule, active = well fitted curve in the direction sought with a large enough effect; inconclusive = small, poorly fitted or top-dose-only effect, or another doubt; inactive = no such curve, though single readings can be large; an effect the other way counts as inactive or inconclusive. Potency is read from the fitted curve at half-maximal effect.

SMILES | SW480 rereplic | MCF10A rerep | KB-V1 MDR tox | HT1080 IDH1KD tx | KB-3-1 cytotox | HT1080-NT tox
CCOc1ccc(NC(=O)C2(c3cccs3)CCOCC2)cc1 | / | / | i | / | i | /
CCCN(CCC)c1ccc(/C=C/c2sc3ccccc3[n+]2CCCCI)cc1 | / | / | i | / | i | /
O=C(Nc1cccnc1)c1cc(-c2ccc(Br)cc2)nc2ccccc12 | 17% | ? | i | ? | i | ?
Cc1ccc(-n2sc3ccccc3c2=O)cc1S(=O)(=O)N1CCCCC1 | ? | 16µM* | ? | ? | ? | ?
O=c1c2sccc2n(Cc2ccc(F)cc2)c(=O)n1-c1ccc(F)cc1 | 0% | -64% | ? | 13% | i | 3%
O=C(Nc1ccccc1)c1ccc(=O)[nH]n1 | -14% | -1% | i | 29% | i | 14%
Cc1ccc(Cn2cnc3ccccc32)cc1C | 1% | 18% | 21µM* | -30% | 8.2µM* | -8%
C/C(N)=C(/C#N)C(=O)COC(=O)c1cc(-c2ccc(Br)cc2)nc2ccccc12 | ? | ? | 21µM*! | ? | ? | ?
CCOC(=O)Cn1c(=O)oc2cc(S(=O)(=O)N3CCN(c4cccc(C)c4)C(C)C3)ccc21 (stereo unspecified) | / | / | i | / | i | /
COc1ccc(S(=O)(=O)N2CCOC2CNC(=O)C(=O)NCCc2ccc(OC)c(OC)c2)cc1 (stereo unspecified) | 12% | 10% | 18µM* | -10% | ? | -2%
CCC(=O)N(CCC(c1ccco1)C(C)C)Cc1ccccc1 (stereo unspecified) | -3%[9.22 µM] | 15% | i | -23% | i | -17%
COc1ccc(Cc2c(-c3ccco3)nc3c(C)cc(Br)cn23)c(C)c1 | / | / | i | 6.5µM* | ? | ?
CCC(C)(C)c1ccc(OCCCC[n+]2cccc(C)c2)c(C(C)(C)CC)c1 | ? | ? | i | 4.1µM* | 3.3µM* | 6.5µM*
Cc1cnc(NC(=O)CSc2nnc(Cc3ccccc3)o2)s1 | ? | ? | i | 4.5µM* | i | 4.5µM*
O=C(Nc1ccc(Br)cc1)c1cccc(N2C(=O)C3C4CCC(C4)C3C2=O)c1 (stereo unspecified) | -1% | ? | ? | -14% | i | -12%
COc1ccccc1NS(=O)(=O)c1cc(NC(=S)Nc2cc(C)cc(C)c2)ccc1Cl | 9% | 5% | 15µM* | 10% | ? | 11%
Cc1ccccc1OCCn1c(=O)sc2ccccc21 | 4% | 0% | i | -13% | i | -12%
FC(F)(F)c1nnc2c(Sc3ccccc3)nc3ccc(Cl)cc3n12 | ? | 12µM* | ? | -12% | ? | 9.2µM*
CCCCN(C=O)c1c(CC)nc2c(OCc3cccc(Cl)c3)cccn12 | / | / | i | -22% | i | -4%
O=C(CSc1ccc2ccccc2c1Br)Nc1cccc(S(=O)(=O)NC2=NCCCCC2)c1 | 1% | ? | i | 16µM* | i | 18µM*
COc1cnc(-c2ccccn2)nc1Oc1ccc(Cl)cc1 | 10µM* | ? | ? | -12% | i | -5%
COc1ccc(-c2nnc3ccc(SCC(=O)N4CCCCCC4)nn23)cc1OC | -4% | 5% | i | -2% | i | -3%
CCOC(=O)CN1C(=O)/C(=C/c2c(F)cccc2Cl)Oc2ccccc21 | ? | 21µM* | i | ? | ? | -21%
COCCNC(=O)c1ccc(-n2c(SCc3cc(F)ccc3F)nc3ccccc3c2=O)cc1 | -3% | -1% | 5.8µM* | -1% | ? | -1%
CN1CCc2c(OCC(=O)NC3CCCCC3)cccc2C1=O | -16% | -2% | i | 8% | i | 8%
SMILES | SW480 rereplic | MCF10A rerep | KB-V1 MDR tox | HT1080 IDH1KD tx | KB-3-1 cytotox | HT1080-NT tox
COc1ccccc1N1CCN(C(=O)c2sc3nc(C)nc(N4CCN(c5ccccn5)CC4)c3c2C)CC1 | 13% | ? | ? | ? | ? | ?
CCN(C(=O)c1ccc(NC(C)=O)cc1)c1ccccc1C | 1% | 2% | i | 10% | i | 9%
O=C(N/N=C/C1=Cc2ccccc2OC1)c1ccncc1 | 18µM* | ? | i | 3% | i | 5%
COc1ccc(CNC(=O)C2CCCN(S(=O)(=O)c3ccc(F)cc3)C2)cc1 (stereo unspecified) | 10% | -1% | / | 4% | / | 4%
Cc1cc(Cl)c2oc(C(=O)N3CCN(c4ccncc4)CC3)c(C)c2c1 | 12µM* | 5.8µM* | ? | 12µM* | ? | 12µM*
COc1ccc(N(CC(=O)Nc2cc(Cl)ccc2C)S(=O)(=O)c2c(C)n[nH]c2C)cc1 | -1% | -4% | i | ? | 9.2µM* | ?
CCN(CC(=O)Nc1cc(Cl)ccc1C)C(=O)c1oc2ccc(OC)cc2c1C | -4% | 15% | 16µM* | -4% | i | 0%
Cc1ccc([C@@H]2C[C@H]3[C@@H](CN2S(=O)(=O)c2ccc(Cl)cc2)C(=O)C[C@@H](c2ccccc2)N3S(=O)(=O)c2ccc(C)cc2)cc1 | / | / | ? | -8% | i | 3%
COc1ccc(NC(=O)C[C@H]2C(=O)N(c3ccccc3)C[C@@H]2Cc2ccccc2)cc1 | / | / | 15µM* | -10% | i | 1%
CCOc1cc2sc(N3CCC(C(=O)Nc4ccc(CC)cc4)CC3)nc2cc1Br | / | / | i | / | i | /
CC(=O)N1Cc2ccccc2C(C)CC12CCCCC2 (stereo unspecified) | 3% | -1% | 16µM* | 10% | i | 12%
Cn1c(SCC(=O)Nc2nc3c(s2)CCCC3)nnc1-c1ccccc1 | -3% | -5% | ? | -9% | i | 2%[9.24 µM]
Cc1cccc(NC(=S)N(CCN(C)C)Cc2cc3cc(C)ccc3[nH]c2=O)c1 | 0% | ? | ? | ? | i | 16µM*
CC(=O)Nc1cccc(-c2ccnc3c2CC(C)(C(=O)Nc2ccccc2)O3)c1 (stereo unspecified) | / | / | i | 0% | i | -14%
CCCCCCCOC(=O)C1=C(C)Nc2ncnn2C1c1cccs1 (stereo unspecified) | 1% | ? | ? | -15% | i | -19%
CC(C)c1ccc2c(c1)-c1ccccc1S(=O)(=O)N2CC(=O)N1CCCCC1 | / | / | i | / | i | /
